Several values for one entry are separate records, joined by “and”; a condition that tells them apart may be missing. Identical values can stand only once. The panel holds about 83,000 compounds, 20% with a hit somewhere; the sample as a whole holds those more often.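 Cells were grown in 96-well plates and exposed to the test compound at a single concentration for 48 hours; results are reported as percent growth, with values below 10 considered active.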 A number with no mark means an inactive call. Activity calls are given as the source filed them.
Test system: MDA-MB-468 breast
Test: NCI-60 one-dose screen, 48 h (100 = growth as untreated, 0 = no growth, -100 = all killed)
Conditions: 10 µM unless noted

Compound	growth
CN(C)CC1C(=O)O[C@H]2[C@H]1CC/C(COC(=O)NCc1ccc(Cn3c(=O)sn(CCCI)c3=O)cc1)=C\CC[C@@]1(C)O[C@@H]21 (some centres undefined)	-73.3% (active)
C#C[C@]1(O)CC[C@H]2[C@@H]3CC=C4c5sc(Nc6cccc(C)n6)nc5CC[C@]4(C)[C@H]3CC[C@@]21C	35.7%
COc1cnc2c(c1)C(=O)c1c-2n(CCCN2CCN(CCO)CC2)c(=O)c2cc([N+](=O)[O-])ccc12	76.6%
CCOP(=O)(OCC)OC[C@]12CCC(C)(C)C[C@H]1C1=CC[C@@H]3[C@@]4(C)CC[C@H](OP(=O)(OCC)OCC)C(C)(C)[C@@H]4CC[C@@]3(C)[C@]1(C)CC2	40.9%
CC1=C(C(=O)OC(C)C)C(c2ccc3c(c2)OCO3)NC(=S)N1 (centres undefined)	115%
CN(C)CCN1C(=O)c2ccc3c4c(ccc(c24)C1=O)C(=O)N(CCN=C=S)C3=O	-88.8% (active)
O=S(=O)(Oc1ccc(-c2nnc(Nc3ccccc3)s2)cc1)C(F)(F)C(F)(F)C(F)(F)C(F)(F)C(F)(F)C(F)(F)F	99.8%
Nc1ccc(S(=O)(=O)c2ccc(N)cc2)cc1	97.5% and 101%
COc1cc(/C=C/C(=O)c2cc(-c3ccc(F)cc3)ccc2O)cc(OC)c1OC	65.6%
Oc1ccc(Cl)cc1Cc1cc(Cl)ccc1O	19.2%
CN(C)c1ccc(C2(Cl)c3ccccc3N(C)c3ccccc32)cc1	50.8%
c1ccc2c(c1)Nc1cc3ccccc3cc1N2	40.3%
COc1cc([C@@H]2c3cc4c(cc3[C@H](O)[C@H]3COC(=O)[C@H]23)OCO4)cc(OC)c1OC	-17.5% (active)
CCOC(=O)CN1/C(=N/c2sc3c(c2C(=O)OCC)CCN(C(=O)OCC)C3)SC(=O)/C1=C\C(=O)OC	79.6%
COc1cc([C@@H]2c3cc4c(cc3[C@H](SC(=N)N)[C@H]3COC(=O)[C@H]23)OCO4)cc(OC)c1OC	-4.2% (active)
CCOP(=O)(OCC)OC[C@]12CC[C@@H](C)[C@H](C)C1C1=CC[C@@H]3[C@@]4(C)CCCNC(C)(C)[C@@H]4CC[C@@]3(C)[C@]1(C)CC2 (some centres undefined)	-51% (active)
CNc1nc2c(s1)C(c1cc(F)ccc1F)CC(=O)N2 (centres undefined)	-2.32% (active)
CN(C)CCNC(=O)n1cc(-c2ccncc2)c(-c2cc(O)cc(Cl)c2)n1	84.1%
C=C[C@@H]1C[C@H](O)Cc2c(C)cc(C)cc2N1	91.9%
CCN1C(=O)C2(Nc3ccccc3S2)c2cc(C)ccc21 (centres undefined)	98.6%
CCC(=C(c1ccc(OCCN(CC)CC)cc1)c1ccc(OCCN(CC)CC)cc1)c1ccc(Cl)cc1	-79.1% (active)
NC(C(=O)O)c1ccc([N+](=O)[O-])cc1 (centres undefined)	111%
CC(=O)Nc1ccc(S(=O)(=O)NC2CCCCC2)cc1	93.9%
CNC(=O)CN1CCC(Oc2cc3c(Nc4cccc(Cl)c4F)ncnc3cc2OC)CC1	-22.9% (active)
COc1ccc(C2CC(c3ccc(OC)c(OC)c3)=NN2C(=O)c2cc(OC)c(OC)c(OC)c2)c(OC)c1 (centres undefined)	53.6%
CC1(C)CC[C@]2(C(=O)O)CC[C@]3(C)C(=CC[C@@H]4[C@@]5(C)C[C@@H](Cc6cn([C@@H]7O[C@H](CO)[C@@H](O)[C@H](O)[C@H]7O)nn6)[C@H](O)C(C)(C)[C@@H]5CC[C@]43C)[C@@H]2C1	87%
O=C(Nc1ccc(Cl)cc1)c1cc(-c2ccc(F)cc2)c2sc(=O)[nH]c2n1	-8.3% (active)
CCCCn1cnc2c(Sc3c([N+](=O)[O-])ncn3C)nc(N)nc21	96.9%
C[C@@H]1O[C@@H](O[C@H]2[C@@H](OC(=O)[C@]34CCC(C)(C)C[C@H]3C3=CC[C@@H]5[C@@]6(C)C[C@H](O)[C@H](O[C@@H]7O[C@H](CO)[C@@H](O)[C@H](O)[C@H]7O)[C@@](C)(CO)[C@@H]6CC[C@@]5(C)[C@]3(C)C[C@H]4O)OC[C@@H](O)[C@@H]2O)[C@H](O)[C@H](O[C@@H]2OC[C@@H](O)[C@H](O[C@@H]3OC[C@](O)(CO)[C@H]3O[C@@H]3OC[C@@H](O)[C@H](O)[C@H]3O)[C@H]2O)[C@H]1O[C@@H]1OC[C@](O)(CO)[C@H]1O	-24.2% (active)

— PubChem BioAssay (NCI)
